The target in assay [1] is Calcium and integrin-binding protein 1 (Homo sapiens) (UniProt Q99828). Description: Primary qHTS for Identification of Calcium Integrin Binding Protein 1 (CIB1) Competitor (AID 1508620).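 Note: GST tagged CIB1 binding a fluorescein labelled alphaIIb integrin peptide tracer; top concentration of the series differs between compounds.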 Summed up:
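Fluorescence polarization competition: CIB1-GST (1 uM final) preincubated with compound 15 min at room temperature, then FITC-labeled alphaIIb peptide (100 nM final) added for another 15 min. Polarization read at Ex 480/Em 540.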
On the technique in general: Quantitative high-throughput screening tests each substance at several concentrations.

The target of assay [2] is Cytochrome P450 2D6 (Homo sapiens) (UniProt P10635). The experiment in a line: Cytochrome P450 family 2 subfamily D member 6 (CYP2D6) small molecule antagonists: luciferase biochemical (cell-free) qHTS assay (AID 1645840; active = well fitted curve in the direction sought with a large enough effect in the repeat runs; an effect the other way counts as inactive or inconclusive; note: nearly all actives have a fitted effect of over 55% in size; note: potency is the fitted concentration of half-maximal effect). The essentials:
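P450-Glo CYP2D6 system: proluciferin substrate converted by enzyme to luciferin, read by luminescence proportional to activity. Enzyme-substrate mix with compound 10 min at room temperature, then NADPH regeneration 1 h before detection reagent.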

The target of assay [3] is Cytochrome P450 2C9 (Homo sapiens) (UniProt P11712). The experiment in a line: Cytochrome P450 family 2 subfamily C member 9 (CYP2C9) small molecule antagonists: luciferase biochemical (cell-free) qHTS assay (AID 1645842; active = well fitted curve in the direction sought with a large enough effect in the repeat runs; an effect the other way counts as inactive or inconclusive; note: nearly all actives have a fitted effect of over 55% in size; note: potency is the fitted concentration of half-maximal effect). Summed up:
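P450-Glo CYP2C9 system: proluciferin substrate with enzyme in mix containing 0.4% BSA, 10 min at room temperature, then NADPH regeneration solution added and incubated 1 h at 37C. Detection reagent stopped reaction; luminescence read after 20 min as RLU.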

Assay [4] in a line: Primary qHTS for inhibitors of nuclear receptor binding SET domain protein 2 (NSD2) in an isogenic RCH-ACV NSD2 p.E1099K mutant (9B) (AID 1645876). Note: nearly all actives have a fitted effect of over 70% in size. Note: potency is the fitted concentration of half-maximal effect.

Data on 27 compounds can be found in PubChem BioAssay (NCATS).

Where “and” joins values, the source holds several entries; their conditions need not be identical. Equal entries are not always repeated. Records with an inconclusive call do not appear. Calls of active or inactive are those of the source. Unless noted, calls come from the whole dose curve; as a rule, active = well fitted curve in the direction sought with a large enough effect; inconclusive = small, poorly fitted or top-dose-only effect, or another doubt; inactive = no such curve, though single readings can be large; an effect the other way counts as inactive or inconclusive.

Sequence of Cytochrome P450 2C9 (Homo sapiens) (P11712 whole entry, looked up): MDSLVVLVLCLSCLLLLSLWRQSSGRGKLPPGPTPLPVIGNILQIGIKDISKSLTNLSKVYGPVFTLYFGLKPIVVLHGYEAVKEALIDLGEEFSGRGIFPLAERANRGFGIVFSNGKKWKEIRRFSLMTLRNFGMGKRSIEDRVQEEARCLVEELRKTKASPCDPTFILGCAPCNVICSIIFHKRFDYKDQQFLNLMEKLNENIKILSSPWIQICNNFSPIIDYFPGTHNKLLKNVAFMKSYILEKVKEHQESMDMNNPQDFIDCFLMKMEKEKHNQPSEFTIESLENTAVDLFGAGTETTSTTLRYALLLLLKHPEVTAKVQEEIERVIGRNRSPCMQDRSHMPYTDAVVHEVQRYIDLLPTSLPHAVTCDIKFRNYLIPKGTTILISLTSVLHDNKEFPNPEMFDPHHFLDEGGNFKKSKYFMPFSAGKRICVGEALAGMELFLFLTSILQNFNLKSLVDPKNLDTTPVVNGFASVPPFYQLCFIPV
Sequence of Calcium and integrin-binding protein 1 (Homo sapiens) (Q99828 whole entry, looked up): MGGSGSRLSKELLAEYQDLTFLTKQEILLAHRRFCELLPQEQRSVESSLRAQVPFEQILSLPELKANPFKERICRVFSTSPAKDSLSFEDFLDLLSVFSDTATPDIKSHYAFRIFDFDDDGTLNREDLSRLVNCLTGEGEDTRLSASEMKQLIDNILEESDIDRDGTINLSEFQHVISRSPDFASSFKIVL
Sequence of Cytochrome P450 2D6 (Homo sapiens) (P10635 whole entry, looked up): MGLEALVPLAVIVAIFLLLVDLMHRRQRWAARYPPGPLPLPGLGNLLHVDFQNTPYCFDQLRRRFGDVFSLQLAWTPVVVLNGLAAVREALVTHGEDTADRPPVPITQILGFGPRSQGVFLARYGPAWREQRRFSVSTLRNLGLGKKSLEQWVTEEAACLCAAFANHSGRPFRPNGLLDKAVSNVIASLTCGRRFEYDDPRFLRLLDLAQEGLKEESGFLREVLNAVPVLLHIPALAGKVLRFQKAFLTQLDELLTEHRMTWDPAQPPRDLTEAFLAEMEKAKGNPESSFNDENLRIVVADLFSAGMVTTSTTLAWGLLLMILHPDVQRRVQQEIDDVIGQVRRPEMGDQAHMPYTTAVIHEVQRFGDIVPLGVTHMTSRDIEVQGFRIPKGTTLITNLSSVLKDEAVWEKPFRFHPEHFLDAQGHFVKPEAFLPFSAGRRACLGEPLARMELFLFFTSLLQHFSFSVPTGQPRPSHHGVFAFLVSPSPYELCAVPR

As for `c1ccc(-c2ncc(CN3CCN(c4ncccn4)CC3)[nH]2)cc1`, the Potency result in assay [1] and in assay [4] was “inactive” in each case. Besides, the Potency is 0.952 µM (active) in assay [2] and 2.13 µM (active) in assay [3].

With `C[C@@H]1CN(Cc2ncccn2)C[C@H]1c1nc2c(cnn2C2CCOCC2)c(=O)[nH]1`, the Potency entry in assay [1], in assay [2], in assay [3] and in assay [4] was “inactive” in each case.

For the compound `Cc1onc(C(=O)N2CCN(C(c3ccc(Cl)cc3)c3ccc(Cl)cc3)CC2)c1[N+](=O)[O-]`, the Potency entry in assay [1] and in assay [2] was “inactive” each time. In addition, the Potency in assay [3] is 5.35 µM (active); in assay [4] it was 230 nM (active).

In the case of `COC(=O)N1CCC(n2ncc3c(N4CCOCC4)nc(-c4ccc(NC(=O)Nc5ccc(CO)cc5)cc4)nc32)CC1`, the Potency result in assay [1] was “inactive”. Also, the Potency in assay [2] was 8.49 µM (active); in assay [3], 6.74 µM (active); in assay [4], 16.3 nM (active).

As for `CC(C)C(CO)Nc1nc(Nc2cc(N)cc(Cl)c2)c2ncn(C(C)C)c2n1` (stereo unspecified), the Potency entry in assay [1] was “inactive”. Moreover, the figures for the Potency in assay [2], in assay [3] and in assay [4] were 23.9 µM (active), 0.536 µM (active) and 6490 nM (active), respectively.

Consider `CC(C)(C)c1cc(Br)cc([C@H](CC(=O)O)NC(=O)CNC(=O)c2cc(O)cc(NC3=NCC(O)CN3)c2)c1` (stereo partly specified), for which the Potency entry in assay [1], in assay [2], in assay [3] and in assay [4] was “inactive” throughout.

Consider `O=C(c1cn(Cc2cncn2Cc2ccc(Br)cc2)cc1-c1cccc2ccccc12)N1CCOCC1`, for which the Potency entry in assay [1] was “inactive”. The Potency in assay [2] is 10.7 µM (active); in assay [3], 1.69 µM (active); in assay [4], 1830 nM (active).

As for `COc1ncc(Nc2ncc([C@H](C)N3CCN(S(C)(=O)=O)CC3)cc2-c2nc(C)nc(N)n2)cc1F`, the Potency entry in assay [1] and in assay [2] was “inactive” throughout. In addition, the Potency was 12 µM (active) in assay [3]; 5.8 nM (active) and 5.9 nM (active) in assay [4].

`COc1cc2ncnc(N3CCC(Oc4cnc5ccccc5n4)C3)c2cc1OC` (stereo unspecified): the Potency result in assay [1] and in assay [2] was “inactive” throughout. For the same compound, the Potency in assay [3] is 10.7 µM (active); in assay [4], 258 nM (active).

As for `CCC(Nc1ncnc2nc[nH]c12)c1nc2cccc(F)c2c(=O)n1-c1ccccc1` (stereo unspecified), the Potency result in assay [1] and in assay [2] was “inactive” each time. The Potency in assay [3] is 13.5 µM (active); in assay [4], 72.8 nM (active).

With `COc1ccc(C2(O)CCC(N3CC[C@@H](NC(=O)CNC(=O)c4cccc(C(F)(F)F)c4)C3)CC2)cn1` (stereo partly specified), the Potency result in assay [1], in assay [3] and in assay [4] was “inactive” throughout. The Potency in assay [2] was 10.7 µM (active).

For `O=C(Nc1nc2ccccc2n1CCc1ccccc1)c1ccccc1`, the Potency entry in assay [1] and in assay [2] was “inactive” each time. Further, the figures for the Potency in assay [3] and in assay [4] were 8.49 µM (active) and 6490 nM (active), respectively.

As to `CC(C)(C)NCCCNC(=O)c1cccc(Br)c1`, the Potency result in assay [1], in assay [3] and in assay [4] was “inactive” in each case. Also, in assay [2], the Potency was 0.849 µM (active).

For `CC(Oc1ccc2[nH]nc(/C=C/c3cnn(CCO)c3)c2c1)c1c(Cl)cncc1Cl` (stereo unspecified), the Potency result in assay [1] is “inactive”. The Potency in assay [2] is 2.39 µM (active); in assay [3] it was 0.536 µM (active); in assay [4], 115 nM (active).

Consider `Cc1nc2sc(C(=O)NCc3ccncc3)c(N)c2c(C)c1Cl`, for which the Potency entry in assay [1], in assay [3] and in assay [4] was “inactive” throughout. The Potency in assay [2] is 2.39 µM (active).

For `CS(=O)(=O)N(CC(=O)NCC1CC1)c1cc(C(F)(F)F)ccc1Cl`, the Potency result in assay [1], in assay [2] and in assay [4] was “inactive” in each case. The Potency in assay [3] was 3.38 µM (active).

Regarding `CC(NC(=O)CCc1nc2ccccc2c(=O)[nH]1)c1ccccc1` (stereo unspecified), the Potency result in assay [1], in assay [2], in assay [3] and in assay [4] was “inactive” each time.

Consider `CNC(=S)NS(=O)(=O)c1cc(CCNC(=O)c2cc(Cl)ccc2OC)ccc1OC`, for which the Potency entry in assay [1], in assay [2] and in assay [4] was “inactive” in each case. Also, the Potency in assay [3] was 6.74 µM (active).

Regarding `c1ccc(N2CCN(CCc3nn[nH]n3)CC2)cc1`, the Potency result in assay [1], in assay [2] and in assay [4] was “inactive” in each case. For the same compound, the Potency in assay [3] was 9.52 µM (active).

`NC(=O)c1cccc2cn(-c3ccc(C4CCCNC4)cc3)nc12` (stereo unspecified): the Potency result in assay [1], in assay [2] and in assay [3] was “inactive” each time. Moreover, the Potency in assay [4] was 3250 nM (active).

In the case of `O=C(Cc1ccc(-c2ccccc2)cc1)NC1CCC1`, the Potency entry in assay [1], in assay [2] and in assay [4] was “inactive” in each case. In addition, in assay [3], the Potency is 6.74 µM (active).

Consider `O=C(Nc1ccccc1)N1CCN(Cc2ccc3ccccc3n2)CC1`, for which the Potency result in assay [1], in assay [2] and in assay [4] was “inactive” throughout. The Potency in assay [3] was 10.7 µM (active).

As to `Cc1[nH]c2ccccc2c1CCNC(=O)c1ccccc1F`, the Potency result in assay [1] and in assay [4] was “inactive” in each case. For the same compound, the Potency in assay [2] is 21.3 µM (active).

On to `COc1cc2nc(N3CCCC3)nc(NCCCCCN3CCCC3)c2cc1OC`, for which the Potency result in assay [1] and in assay [3] was “inactive” in each case. Further, the Potency in assay [2] was 4.77 µM (active); in assay [4], 4590 nM (active).

`CC(C)(C)c1ccc(S(=O)(=O)NCc2ccc(C(=O)Nc3cccnc3)cc2)cc1`: in assay [1], the Potency result was “inactive”. In addition, the Potency is 6.74 µM (active) in assay [2], 12 µM (active) in assay [3] and 258 nM (active) in assay [4].

On to `CCOc1ccc(NC(=S)N2CCC(C(O)(c3ccccc3)c3ccccc3)CC2)cc1`, for which the Potency entry in assay [1] and in assay [4] was “inactive” each time. The Potency in assay [2] is 2.68 µM (active); in assay [3] it was 9.52 µM (active).

As to `CCOCc1cc(OC)c(-c2ccc(C[C@H](NC(=O)c3c(F)cccc3F)C(=O)O)cc2)c(OC)c1`, the Potency entry in assay [1], in assay [2] and in assay [4] was “inactive” in each case.
